Measured values published in PubChem BioAssay (EPA / NIEHS).
Inconclusive results are not listed. Calls of active or inactive are those of the source. The calls were made as follows, unless noted: active = hit-call score of the fitted dose curve at least 0.9, where 1 is the maximum; inconclusive = response in the unintended direction; inactive = score below 0.9.

Key:
[1] = Tanguay_ZF_120hpf_SOMI_legacy: (Legacy) Oregon State University Tanguay Lab 120 Hour Post-fertilization zebrafish Assay for Somite Malformation (AID 2283647)
Summary of the method: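 Read-out: presence or absence of somite malformation in 120 hpf larvae, gain-of-signal relative to DMSO baseline. Embryos lacked chorion (pronase, 4 hpf) and were exposed statically from 6 hpf at 28C; dead larvae not scored.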

[2] = Tanguay_ZF_120hpf_PFIN_legacy: (Legacy) Oregon State University Tanguay Lab 120 Hour Post-fertilization zebrafish Assay for Pectoral Fin Malformation (AID 2283648);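 also: each larva judged yes or no for fin defect by brightfield with dead larvae skipped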
Summary of the method: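 Binary pectoral fin malformation call at 120 hpf by brightfield microscopy; 5D wild-type zebrafish, chorion removed at 4 hpf, one embryo per well from 6 hpf, static exposure at 28C; DMSO (0.64% final) as baseline.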

[3] = Tanguay_ZF_120hpf_CFIN_legacy: (Legacy) Oregon State University Tanguay Lab 120 Hour Post-fertilization zebrafish Assay for Caudal Fin Malformation (AID 2283649)
Summary of the method: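 Binary presence or absence of caudal fin malformation at 120 hpf, read by brightfield microscopy, with DMSO as baseline. Larvae came from 5D wild-type embryos exposed statically from 6 hpf at 28C after pronase dechorionation.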

[4] = Tanguay_ZF_120hpf_PIG_legacy: (Legacy) Oregon State University Tanguay Lab 120 Hour Post-fertilization zebrafish Assay for Pigmentation Malformation (AID 2283650);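 also: dechorionated Tropical 5D zebrafish embryos exposed singly from 6 to 120 hpf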
Summary of the method: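 Brightfield scoring of pigmentation malformation at 120 hpf, recorded as binary present/absent per larva. Exposure: dechorionated 5D wild-type embryos, one per well, static from 6 hpf at 28C, final DMSO 0.64% (vol/vol). Dead embryos not scored.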

[5] = Tanguay_ZF_120hpf_CIRC_legacy: (Legacy) Oregon State University Tanguay Lab 120 Hour Post-fertilization zebrafish Assay for Circulatory Malformation (AID 2283651)
Summary of the method: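 Static exposure, 6–120 hpf, 28C, sealed and dark; one dechorionated 5D embryo/well; DMSO 0.64% v/v final. Binary circulation endpoint by brightfield; dead embryos not scored.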

[6] = Tanguay_ZF_120hpf_SWIM_legacy: (Legacy) Oregon State University Tanguay Lab 120 Hour Post-fertilization zebrafish Assay for Swim Bladder Malformation (AID 2283654);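 also: swim bladder malformation in each larva scored yes or no under brightfield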
Summary of the method: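 Tropical 5D embryos dechorionated at 4 hpf; 1 embryo/well from 6 hpf; static, sealed, dark exposure at 28C until 120 hpf; final DMSO 0.64%; 5uM trimethyltin chloride positive control; swim bladder defect recorded yes/no; dead embryos not scored.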

[7] = Tanguay_ZF_120hpf_TRUN_legacy: (Legacy) Oregon State University Tanguay Lab 120 Hour Post-fertilization zebrafish Assay for Truncated Body (AID 2283655)
Summary of the method: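 Truncated body is recorded as a binary endpoint at 120 hpf by brightfield imaging of wild-type 5D larvae. Exposure runs statically from 6 hpf at 28C with 0.64% DMSO; embryos dying earlier are not scored.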

[8] = Tanguay_ZF_120hpf_NC_legacy: (Legacy) Oregon State University Tanguay Lab 120 Hour Post-fertilization zebrafish Assay for Notochord and Tail Malformation (AID 2283656)
Summary of the method: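 Binary notochord-distortion calls, made by brightfield inspection, form the read-out; activity is fitted in the positive direction against DMSO. Exposure ran statically from 6 to 120 hpf at 28C with 0.64% DMSO.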

[9] = read-out: kallikrein-3 (KLK3), KLK3 (gene 354); assay: LTEA_HepaRG_KLK3: Life Technologies and Expression Analysis (LTEA) Assay for kallikrein-3 (KLK3) using HepaRG (AID 2283652; active = hit-call score of the fitted dose curve at least 0.9, where 1 is the maximum; inactive = score below 0.9); settings: mRNA level, 48 h; actives raise or lower the signal
Procedure: LTEA_HepaRG is a cell based, multiplexed-readout assay that uses HepaRG, a human liver cell line, with measurements taken at 48 hours after chemical dosing on a 96-well plate.LTEA_HepaRG_KLK3 is one of 102 assay component(s) measured in the LTEA HepaRG cell culture assay. It is a marker of Cellular remodeling.Data from the assay component LTEA_HepaRG_KLK3 was analyzed into 1 endpoint. This assay endpoint, LTEA_HepaRG_KLK3, was analyzed with bidirectional fitting relative to DMSO as the negative control and baseline of activity. Using a type of inducible reporter, measures of mRNA induction for gain or loss-of-signal activity can be used to understand regulation of transcription factor activity. To generalize the intended target to other relatable targets, this assay endpoint is annotated to the protease intended target family, where the subfamily is Cellular remodeling.
A total of 1060 chemcials from the ToxCast library were tested in eight-point concentration-response experiments. Cell culture and cytotoxicity assays were conducted at Thermo Fisher Scientific's Custom Services facility (Madison, WI). A single lot of human HepaRG cells (Thermo Fisher Scientific, Frederick, MD) was used for the cell culture experiments. 96-well format collagen type I coated plates of human HepaRG cells were prepared using established methods. Briefly, cryopreserved HepaRG cells were thawed, plated at a density of approximately 100,000 cells/well in HepaRG Thaw, Plate, and General Purpose media (HPRG770, Thermo Fisher Scientific), and incubated for 48 hours. […] Fluidigm's 96.96 Dynamic ArrayTM (Fluidigm, Amsterdam, the Netherlands) technology was used for gene expression analyses by quantitative reverse transcription polymerase chain reaction (qRT-PCR, performed by Quintiles/Expression Analysis, Durham, NC)89. […]

[10] = read-out: solute carrier (SLC22A6), SLC22A6 (gene 9356); assay: LTEA_HepaRG_SLC22A6: Life Technologies and Expression Analysis (LTEA) Assay for solute carrier (SLC22A6) using HepaRG (AID 2283653; active = hit-call score of the fitted dose curve at least 0.9, where 1 is the maximum; inactive = score below 0.9); settings: mRNA level, 48 h; actives raise or lower the signal
Summary of the method: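 Read-out is SLC22A6 transcript level by qRT-PCR, normalised to three housekeeping genes and fitted for gain or loss relative to 0.5% DMSO vehicle. Human HepaRG cells received chemicals at up to 100 uM for 48 h.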

Measured: AC50

CC(C)(C)C(=O)C(Oc1ccc(Cl)cc1)n1cncn1 (stereo not given)
inactive: [1] | [2] | [3] | [4] | [5] | [6] | [7] | [8]

Nc1cnn(-c2ccccc2)c(=O)c1Cl
inactive: [1] | [2] | [3] | [4] | [5] | [6] | [7]

COP(=S)(OC)Oc1ccc([N+](=O)[O-])c(C)c1
inactive: [1] | [2] | [3] | [4] | [5] | [6] | [7] | [8]

CS(=O)(=O)c1cc(C(F)(F)F)ccc1C(=O)c1cnoc1C1CC1
inactive: [1] | [2] | [3] | [4] | [5] | [6] | [7]

CCC(C)n1c(=O)[nH]c(C)c(Br)c1=O (stereo not given)
inactive: [1] | [2] | [3] | [4] | [5] | [9] | [10] | [6]

CS(=O)(=O)c1ccc(C(=O)C2C(=O)CCCC2=O)c([N+](=O)[O-])c1
inactive: [1] | [2] | [3] | [4] | [5] | [6] | [7] | [8]

CC1(C)CON(Cc2ccccc2Cl)C1=O
inactive: [1] | [2] | [3] | [4] | [5] | [6] | [7] | [8]

O=P(O)(O)CCCl
inactive: [1] | [2] | [3] | [4] | [5] | [6] | [7] | [8]

CC(C)Oc1cccc(NC(=O)c2ccccc2C(F)(F)F)c1
inactive: [1] | [2] | [3] | [4] | [5] | [9] | [10] | [6] | [7]

CCOP(=O)(OCC)Oc1nc(Cl)c(Cl)cc1Cl
inactive: [1] | [2] | [3] | [4] | [5] | [6] | [7] | [8]

COP(=O)(OC)O/C(C)=C/C(=O)N(C)C
inactive: [1] | [2] | [3] | [4] | [5] | [6] | [7] | [8]

N#CN=C1SCCN1Cc1ccc(Cl)nc1
inactive: [1] | [2] | [3] | [4] | [5] | [6] | [7]

Cc1nc(N(C)C)nc(OC(=O)N(C)C)c1C
inactive: [1] | [2] | [3] | [4] | [5] | [6] | [7]

CC1(C)C(C=C(Cl)Cl)C1C(=O)OC(C#N)c1cccc(Oc2ccccc2)c1 (stereo not given)
inactive: [3] | [4] | [5] | [6] | [7]
active: [1] 1.86 µM | [2] 0.994 µM

CCCCC(C#N)(Cn1cncn1)c1ccc(Cl)cc1 (stereo not given)
inactive: [1] | [3] | [4] | [5] | [10] | [6] | [8]
active: [2] 24.1 µM | [7] 48 µM

CCCC(=NOCC)C1=C(O)CC(CC(C)SCC)CC1=O (stereo not given)
inactive: [1] | [2] | [3] | [4] | [5] | [6] | [7] | [8]
